Experiment in all cases: NCI-60 one-dose screen, 48 h (100 = growth as untreated, 0 = no growth, -100 = all killed)
The subject of test [1] is RPMI-8226 leukemia. The note with it: 10 µM unless noted.
Test [2] has as its system OVCAR-8 ovarian. The settings on record: 10 µM unless noted.
The test system of test [3] is OVCAR-4 ovarian. The settings on record: 10 µM unless noted.
In test [4] the test system is SK-OV-3 ovarian. The settings on record: 10 µM unless noted.
The subject of test [5] is IGROV1 ovarian. The settings on record: 10 µM unless noted.
In test [6] the test system is OVCAR-3 ovarian. The settings on record: 10 µM unless noted.
In test [7] the test system is HS 578T breast. The settings on record: 10 µM unless noted.
Test [8] relates to NCI/ADR-RES ovarian. The settings on record: 10 µM unless noted.
Test [9] relates to T-47D breast. The note with it: 10 µM unless noted.
Test [10] relates to BT-549 breast. The note with it: 10 µM unless noted.
Test [11] deals with MDA-MB-435 melanoma. The note with it: 10 µM unless noted.
Test [12] has as its system SW-620 colon. The note with it: 10 µM unless noted.
For test [13], the system named is MCF7 breast. The settings on record: 10 µM.
The test system of test [14] is HCT-116 colon. The note with it: 10 µM unless noted.
Test [15] relates to HCC-2998 colon. The note with it: 10 µM unless noted.
The subject of test [16] is KM12 colon. The note with it: 10 µM unless noted.
The test system of test [17] is OVCAR-5 ovarian. The note with it: 10 µM unless noted.

The panel holds about 83,000 compounds, 20% with a hit somewhere; the sample as a whole holds those more often.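 The test compound was applied at a single concentration to cells in 96-well plates for 48 hours, and percent growth was recorded.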 Values without a mark were called inactive. Activity calls are given as the source filed them. The calls were made as follows: active = growth percent below 10; inactive = the rest.

With `C=C[C@@H]1CCC/C=C/[C@@H]2C[C@H](O)C[C@H]2[C@H](O)/C=C/C(=O)O1`, the growth was 23.6% in test [1]; 21.4% in test [2]; 23.8% in test [3]; 20.5% in test [4]; 11.8% in test [5]; -30.8% (active) in [6]. For the same molecule, the growth was 31.3% in [7]; 1.8% (active) in [8]; -40.9% (active) in [9]; 40.6% in [10]; 12.9% in [11]; -15.9% (active) in [12]. Also, the growth in test [13] was -14.8% (active); in [14] it was -0.456% (active); in test [15] it was -23.3% (active); in test [16] it was -36.3% (active).
For `COc1ccccc1C(=O)/C=C/c1ccccc1`, the growth was -2.98% (active) in test [1]; 101% in test [17]; 88.6% in [3]; 90.3% in test [4]; 85.7% in [5]; 76.4% in test [8]. In addition, the growth was 81.4% in test [9]; 77.5% in test [10]; 78.4% in test [11]; 67.4% in test [12]; 28.6% in test [13]; 37% in test [14]. In addition, the growth in test [15] was 103%; in test [16], 55.2%.
Consider `COC(=O)c1c2c(c(C)[n+]([O-])c1C)C(=O)C=C(NCc1ccccc1)C2=O`, for which the growth in test [1] is -0.203% (active); in [17] it was -63.3% (active); in test [3], -95% (active); in test [5], -56.6% (active); in [6], -35.4% (active); in test [7] it was -30.6% (active). In addition, the growth in test [8] was -14% (active); in test [9], -34.4% (active); in test [10], -67.5% (active); in test [11], -89.6% (active); in [12] it was -27.9% (active); in test [13], -62.1% (active). Also, the growth is -12.6% (active) in [14], -34.5% (active) in test [15] and -10.5% (active) in test [16].
On to `c1ccc(CNc2nc(Nc3ccccc3)nc3ccccc23)cc1`, for which the growth in [1] was 45.4%; in test [17], 72.8%; in test [3], 36.8%; in test [4], 3.4% (active); in test [5], 63.2%; in test [6], 39.6%. Further, the growth in test [7] is 44.4%; in [8] it was 62.3%; in [9], 77.4%; in test [10], 89.2%; in test [11], 11.7%; in [12], 56.1%. Moreover, the growth in [13] was 56.9%; in test [14] it was 58.2%; in test [15] it was 37.2%; in test [16], 71.8%.
`Cc1cc(Br)c(N)c(Br)c1`: the growth was 99.5% in test [1]; 100% in [17]; 94.9% in test [3]; 83.3% in test [4]; 110% in [5]; 108% in [6]. For the same molecule, the growth is 109% in test [7]; 98% in test [8]; 92.5% in test [9]; 94.9% in test [10]; 97.4% in test [11]; 101% in test [12]. In addition, the growth in [13] was 92.3%; in test [14], 82.8%; in [15] it was 90.6%; in [16] it was 104%.
`Cn1c(C(=O)c2cccc3ccccc23)nc2ccccc21`: the growth in test [1] was 17.6%; in [17], 49%; in test [3], 19.9%; in test [4], 22%; in test [5], -6.8% (active); in test [6] it was 29.6%. Further, the growth was 45.7% in test [7]; 4.01% (active) in [8]; 17% in [9]; 13% in test [10]; 17.4% in test [11]; 22.4% in test [12]. In addition, the growth in test [13] was 15.6%; in test [14], 22.7%; in test [15] it was 6.79% (active); in test [16], 25.9%.
Turning to `CC[C@H](C)[C@@H](C(=O)OC)n1cc(CNC(=O)[C@@H](Cc2ccccc2)NC(=O)OCc2ccccc2)nn1`, the growth in [1] is 90.1%; in test [2], 91.3%; in test [3], 105%; in test [4], 109%; in test [5], 92.2%; in [6] it was 115%. Also, the growth is 101% in test [7]; 107% in test [9]; 106% in test [10]; 99.9% in test [11]; 102% in test [12]; 97% in test [13]. In addition, the growth was 102% in test [14] and 103% in [16].
Consider `O=C(NCc1ccco1)C1CN(c2ccc(Cl)cc2)N(c2ccc(Cl)cc2)C1=O` (configuration not stated), for which the growth in [1] was 48%; in [17] it was 82.2%; in [3], 57.7%; in test [5], 46.3%; in test [6], 3.64% (active); in test [7] it was 36.7%. Besides, the growth in test [8] is 24.3%; in [9], 43.2%; in test [10], 51.9%; in test [11], -32.5% (active); in test [12], 28.6%; in [13], 14.2%. For the same molecule, the growth in test [14] was 21.9%; in test [15], 76.1%; in test [16], 22.3%.
As to `Clc1ncccc1Nc1ccc2nnc(-c3ccncc3)n2n1`, the growth in test [1] is 98.9%; in test [17] it was 104%; in test [3], 91.3%; in test [4], 104%; in [5] it was 82.3%; in test [6] it was 102%. The growth is 102% in test [7]; 98.7% in test [8]; 86.6% in test [9]; 108% in test [10]; 102% in test [11]; 103% in [12]. The growth in test [13] is 94.2%; in [14] it was 101%; in test [15], 95.7%; in [16], 101%.
Take `O=C(CSc1nc2ccccc2c(=O)n1-c1ccccc1)Nc1ccc(C(=O)/C=C/c2ccc(Cl)cc2)cc1`: the growth in test [1] was 91.5%; in [2], 103%; in test [17], 98.4%; in [6] it was 104%; in test [7], 106%; in test [8] it was 106%. Also, the growth is 107% in [9]; 111% in [10]; 103% in [11]; 99.1% in [12]; 85.1% in [13]; 102% in [14]. For the same molecule, the values for the growth in [15] and in test [16] were 109% and 100%, respectively.

These data come from PubChem BioAssay (NCI).
